PvdQ inh – P. aeruginosa PvdQ acylase inhibitors, primary screen, biochemical, fluorescence, plate reader and imaging, single point; PvdQ acylase [Pseudomonas aeruginosa LESB58]; purified PvdQ acylase; inhibition, % at 10 µM; 340,000 tested, 0.063% active; AID 488965, 2010; in the data active = inhibition above about 30%, passing the limit was not always enough; inconclusive = no clear call, values can overlap the other calls
Mot1-301 SUMO – yeast Mot1-301 growth rescue at high temperature, primary screen, SUMOylation pathway inhibitor project, S. cerevisiae, ATP luminescence, 38.5C; S. cerevisiae Mot1-301 growth rescue; percent above DMSO median, 100 means doubled; growth rescue, % at 18.8 µM; 320,000 tested, 1% active; AID 2716, 2010;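 active = every valid replicate shows activation above 250% relative to neutral control wells; inactive = the rest, any valid replicate at or below 250%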
GASC-1 inh – inhibitors of GASC-1 histone demethylase, primary screen, biochemical, fluorescence, DELFIA europium. GST-JMJD2C(1-420) H3K9me3 demethylation. 330,000 tested, 0.069% active. Lysine-specific demethylase 4C (Homo sapiens), Q9H3R0. inhibition, % at 2.35 µM;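 active = more than half of a compound's replicate wells show inhibition beyond 50%, single wells judged on their own value; inconclusive = some, but no more than half, of replicates pass 50% inhibition; inactive = no replicate passes 50% inhibition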;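 note: signal counts dimethyl H3K9 product captured on neutravidin plate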
pCIP destab – p/CIP-EGFP fusion destabilizers, primary screen, fluorescence, F442A cells; Q05BA5; 16 h; decrease of EGFP signal, % at 10 µM; 290,000 tested, 0.01% active; AID 1984, 2009;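 active = EGFP signal decrease of at least 30% at 10 µM or well 3 SD below plate mean, unless failing retest; inactive = the rest, including hits failing retest or dose response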
Target sequence (Q05BA5 1-1403): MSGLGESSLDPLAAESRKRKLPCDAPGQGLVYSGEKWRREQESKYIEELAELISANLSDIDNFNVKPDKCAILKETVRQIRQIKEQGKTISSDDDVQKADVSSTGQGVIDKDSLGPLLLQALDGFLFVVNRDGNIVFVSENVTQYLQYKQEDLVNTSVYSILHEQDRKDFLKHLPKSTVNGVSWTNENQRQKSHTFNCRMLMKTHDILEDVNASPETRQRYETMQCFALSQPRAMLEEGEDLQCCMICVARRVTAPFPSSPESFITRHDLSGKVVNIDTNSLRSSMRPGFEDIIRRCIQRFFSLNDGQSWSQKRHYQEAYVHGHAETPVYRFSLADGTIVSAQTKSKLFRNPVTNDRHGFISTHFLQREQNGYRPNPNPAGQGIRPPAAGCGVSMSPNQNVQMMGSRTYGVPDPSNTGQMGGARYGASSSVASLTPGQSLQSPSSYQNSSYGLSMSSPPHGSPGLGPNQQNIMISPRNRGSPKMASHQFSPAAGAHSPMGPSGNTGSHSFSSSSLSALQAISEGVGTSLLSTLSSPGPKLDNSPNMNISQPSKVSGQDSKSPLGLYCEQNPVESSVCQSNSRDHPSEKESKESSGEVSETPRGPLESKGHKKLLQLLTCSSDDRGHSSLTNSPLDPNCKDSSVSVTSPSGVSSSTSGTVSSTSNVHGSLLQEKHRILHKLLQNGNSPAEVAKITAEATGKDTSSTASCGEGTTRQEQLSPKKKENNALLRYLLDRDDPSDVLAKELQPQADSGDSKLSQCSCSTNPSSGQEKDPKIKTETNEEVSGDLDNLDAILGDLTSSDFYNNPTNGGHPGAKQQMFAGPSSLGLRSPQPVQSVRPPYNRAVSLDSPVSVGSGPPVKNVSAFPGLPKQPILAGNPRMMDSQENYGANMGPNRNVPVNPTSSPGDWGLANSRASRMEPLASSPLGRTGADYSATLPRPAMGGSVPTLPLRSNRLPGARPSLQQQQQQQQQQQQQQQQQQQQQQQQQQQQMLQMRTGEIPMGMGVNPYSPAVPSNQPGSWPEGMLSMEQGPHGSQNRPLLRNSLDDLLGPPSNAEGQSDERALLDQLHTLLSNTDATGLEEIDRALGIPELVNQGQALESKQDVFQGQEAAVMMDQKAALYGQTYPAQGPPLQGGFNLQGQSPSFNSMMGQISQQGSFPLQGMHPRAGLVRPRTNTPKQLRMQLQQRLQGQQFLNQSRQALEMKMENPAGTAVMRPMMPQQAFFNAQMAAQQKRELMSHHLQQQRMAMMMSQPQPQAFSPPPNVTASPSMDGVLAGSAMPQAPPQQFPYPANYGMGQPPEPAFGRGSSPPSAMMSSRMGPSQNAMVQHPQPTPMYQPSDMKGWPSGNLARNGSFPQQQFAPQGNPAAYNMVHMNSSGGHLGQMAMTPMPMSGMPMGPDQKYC
HDAC3 inh – HDAC3 deacetylase inhibitors, primary screen, biochemical, fluorescence, cell-free homogeneous | Histone deacetylase 3 (Homo sapiens), O15379 | recombinant HDAC3, fluorogenic peptide/trypsin coupled | inhibition, % at 8.3 µM | 320,000 tested, 0.15% active | AID 2718, 2010; in the data active = inhibition above about 26%, passing the limit was not always enough; inconclusive = no clear call, values can overlap the other calls
PHOSPHO1 inh – PubChem AID 1565. recombinant PHOSPHO1, absorbance phosphatase assay. Phosphoethanolamine/phosphocholine phosphatase (Homo sapiens), Q8TCT1. 290,000 tested, 1.1% active. inhibition, % at 13.3 µM; in the data active = inhibition above about 60%
A number is an active result; . = inactive; ? = inconclusive; / = no result shown. In the library only some 2.2% were active in any assay of this set; here they are far more common.

SMILES	PvdQ inh	Mot1-301 SUMO	GASC-1 inh	pCIP destab	HDAC3 inh	PHOSPHO1 inh
O=C(O)c1ccccc1-c1ccc(/C=c2\sc3nc4cc(Br)cnc4n3c2=O)o1	.	.	.	.	?	62
Cc1ccc(N2C(=O)C3CCCN3C2=S)cc1 (centres undefined)	.	.	.	.	.	.
CC(C#N)Sc1ccc(S(=O)(=O)N(C)C2CCCCC2)cn1 (centres undefined)	.	.	.	/	.	/
Nc1nnc(SCC(=O)c2cccc([N+](=O)[O-])c2)s1	.	.	.	.	.	.
O=C1/C(=C/c2ccc([N+](=O)[O-])cc2)Oc2cc(O)ccc21	69	.	.	.	.	.
COC(=O)CCN(c1ccccc1)S(=O)(=O)c1cc(-c2cc(C)no2)ccc1C	.	.	.	.	.	.
O=C(NCCc1cccc(Cl)c1)c1cccc(-n2cnnn2)c1	.	/	/	/	/	/
O=C(CSc1nnc2c3ccccc3c3ccccc3c2n1)Nc1ccccc1F	.	.	.	.	.	94
CC(C)(C)c1ccc(-c2n[nH]c(=S)n2-c2ccccc2)cc1	.	.	.	.	.	.
N#Cc1sc(NCc2ccccc2)nc1Cl	.	.	.	.	.	62
CC(C(Sc1ccccc1N)c1ccccc1)[N+](=O)[O-] (centres undefined)	.	746.6	.	.	.	.
O=C(CSc1nc(-c2ccccc2)nn1C(=O)c1ccccc1)Nc1cccc([N+](=O)[O-])c1	.	.	.	.	41	.
CS(=O)(=O)N(CC(=O)N/N=C/c1cccc2c1OCCO2)c1ccccc1Br	.	.	.	.	.	60
Cc1c(NC(=O)OCCNC(=O)Nc2ccccc2)sc(=S)n1C	.	.	.	.	?	.
O=C(CSC1CC(=O)N(CCc2ccccc2)C1=O)Nc1cccc(Cl)c1 (centres undefined)	.	314.1	.	.	.	.
CCN(CC)c1cccc(OC(=O)c2cccnc2Cl)c1	.	.	.	.	.	.
Cn1nc(C(F)(F)F)c(C(=O)Nc2ccc(F)cc2F)c1Oc1cccc(Cl)c1	.	.	.	.	.	.
COc1ccccc1C(c1nnnn1C(C)C)N1CCN(C(=O)c2ccco2)CC1 (centres undefined)	.	.	.	.	.	.
C=CC[C@H](CC(=O)N(CCO)Cc1ccccc1)C(=O)NCCOC(=O)[C@@H](CC=C)CC(=O)OC(C)(C)C	.	.	.	/	.	/
CCN(CC)CCN(C(=O)c1c(F)cccc1F)c1nc2cc(C)cc(C)c2s1	.	.	.	.	.	.
CCOC(=O)N1CCN(C(=O)Cn2ncc3c2-c2ccccc2OC3)CC1	.	356.8	.	.	.	.
COc1ccccc1NS(=O)(=O)c1cc(C(=O)NCCC(C)C)ccc1F	.	.	.	.	.	.
CCCCc1ccc(NC(=S)NCCN2CCOCC2)cc1	.	731	.	.	.	.
Cc1cccnc1NC(=O)C(C)N1C(=O)c2ccccc2C1=O (centres undefined)	.	.	.	.	.	.
COc1ccc(-n2c(COc3ccccc3)nnc2SCC(N)=O)cc1	.	.	.	.	.	72
CC(=C\C(=O)O)/C(=C/c1ccc(C)o1)C(=O)O	.	.	.	.	/	.
CCNC(=S)NNC(=O)c1cc(-c2cccc(C)c2)nc2ccccc12	.	.	.	.	.	72
Clc1ccc(-c2cn3nc4c(nc3n2)CCCC4)cc1	.	.	.	.	.	88
Cc1cccnc1NC(=O)c1ccc(S(=O)(=O)N2CCCCCC2)cc1	.	.	.	/	.	/

Bioassay records deposited in PubChem by several laboratories.
